PubChem BioAssay (Tox21)
Values without a mark were called inactive. A call without a number means that no potency is given here. Calls of active or inactive are those of the source. Calls follow the shape of the dose curve; as a rule, active = well fitted cell-killing curve with a large enough effect in the repeat runs; inconclusive = weak or mixed curves, or effect the other way; inactive = flat fitted curve, though single readings scatter.

test: qHTS assay to identify small molecule HDAC inhibitors - cell viability counter screen (AID 1259365); conditions: HCT-116 viability, CellTiter-Glo ATP luminescence, 2 h; series mostly up to 92.4 µM; also: nearly all actives have a fitted effect of over 50% in size
Excerpt: U.S. Tox21 Program National Center for Advancing Translational Sciences [NCATS] NIH Chemical Genomics Center [NCGC] U.S. Environmental Protection Agency [EPA] National Institutes of Environmental Health Sciences [NIEHS] National Toxicology Program [NTP] U.S. Food and Drug Administration [FDA] Tox21 Assay Overview: Histone deacetylases (HDACs) are a group of epigenetic enzymes that regulate gene expression by histone deacetylation. HDACs are capable of introducing epigenetic modifications and such aberrations contribute to the onset and progression of several human diseases, thus making HDACs a popular therapeutic target. For identifying endogenous class I/II HDAC inhibitors a homogenous, luminogenic HDAC I/II cell based assay was used to measure the relative activity of class I and II HDACs from cells. Wild type HCT-116 cells were used to screen Tox21 compound libraries for identifying class I/II HDAC inhibitors.
Tox21 Assay Protocol Summary: HCT-116 cells were dispensed at 1,500 per well in 5uL of culture medium into white solid bottom 1536-well plates (Greiner Bio-One, Monroe, NC) using a Multidrop Combi (Thermo Scientific, Waltham, MA) dispenser. The assay plates were incubated at 37 C and 5% CO2 for an overnight, and then 23nL of compounds dissolved in DMSO and positive control were transferred using a Pintool station (Wako, San Diego, CA). The assay plates were incubated at 37C and 5% CO2 for 2hr. After compound treatment, 4uL of CellTiter-Glo reagent (Promega Corporation, Madison, WI) was added to each well of the assay plates using Flying Reagent Dispenser (FRD, Aurora Discovery, San Diego, CA) and incubated the assay plates at room temperature for 30min. The luminescence signal was quantified using a ViewLux plate reader (Perkin Elmer, Shelton, CT).

Structure (SMILES)	Potency	activity change, negative = cytotoxicity
O=C(Oc1ccccc1)c1cccc(C(=O)Oc2ccccc2)c1	inactive	–
Cc1ccc2ccc3cccc4ccc1c2c34	inactive	–
O=S(=O)(O)c1cc(S(=O)(=O)O)c2ccc3c(S(=O)(=O)O)cc(S(=O)(=O)O)c4ccc1c2c43	–	1.04% [at 19 µM]
Cc1ccc(N)cc1O	inactive	–
Cc1c(-c2ccc(O)cc2)n(Cc2ccc(OCCN3CCCCCC3)cc2)c2ccc(O)cc12	inactive	–
CN1CN(C)CN(C)C1	inactive	–
CCN(CC)CCSC(=O)C(c1ccccc1)c1ccccc1	inactive	–
Clc1ccc(C(Cn2ccnc2)OCc2c(Cl)cccc2Cl)c(Cl)c1 (stereo not given)	inactive	–
CC(C)(c1cc(Br)c(OCCO)c(Br)c1)c1cc(Br)c(OCCO)c(Br)c1	inactive	–
CCOC(=O)CC(C)O (stereo not given)	inactive	–
O=C(Nc1ccc(Cl)cc1)Nc1ccc(Cl)c(C(F)(F)F)c1	inactive	–
O=C(O)CC(=O)O	inactive	–
CN(C)CCCN1c2ccccc2CCc2ccccc21	inactive	–
CC[N+](CC)(CC)Cc1ccccc1	inactive	–
CCCCCCCCCC(=O)N(C)C	inactive	–
CCOC(=O)CN	inactive	–
Cc1cccc(C)c1NC(=O)CN1CCN(CCCC(c2ccc(F)cc2)c2ccc(F)cc2)CC1	inactive	–
Cc1cn[nH]c1	inactive	–
CCCSS/C(CCO)=C(\C)N(C=O)Cc1cnc(C)nc1N	inactive	–
C=C(C)C(=O)OCCC[Si](Cl)(Cl)Cl	inactive	–

Structure (SMILES)	Potency	activity change, negative = cytotoxicity
CC=O	inactive	–
COc1cc(C(=O)NS(=O)(=O)c2ccccc2C)ccc1Cc1cn(C)c2ccc(NC(=O)OC3CCCC3)cc12	inactive	–
Clc1ccccc1CN1CCc2sccc2C1	inactive	–
CN1CCN(C2Cc3ccccc3Sc3ccc(Cl)cc32)CC1 (stereo not given)	inactive	–
CC1CCCCN1CCCOC(=O)c1ccc(OC2CCCCC2)cc1 (stereo not given)	inactive	–
CCCCOC(=O)C(C)CC (stereo not given)	inactive	–
Clc1nc2ccccc2s1	inactive	–
CC1CCCNC1 (stereo not given)	inactive	–
COc1nccnc1CC(C)C	inactive	–
Cc1occc1SSc1ccoc1C	inactive	–
Cc1nc(Nc2ncc(C(=O)Nc3c(C)cccc3Cl)s2)cc(N2CCN(CCO)CC2)n1	inactive	–
O=C1OC(OC(=O)c2cccnc2Nc2cccc(C(F)(F)F)c2)c2ccccc21 (stereo not given)	inactive	–
Cc1ccc(-n2[nH]c(C)c(N=Nc3cccc(-c4cccc(C(=O)O)c4)c3O)c2=O)cc1C	inactive	–
CCCCCCS	inactive	–
O=C(O)CCn1c2c(c3ccccc31)C[C@H](NS(=O)(=O)c1ccc(F)cc1)CC2	inactive	–
CCN(CC)CCOc1ccc(C(O)(Cc2ccc(Cl)cc2)c2ccc(C)cc2)cc1 (stereo not given)	inactive	–
CCCCNc1c(C(=O)OCC)c(C)nc2c1cnn2CC	inactive	–
OCCC(O)CO (stereo not given)	inactive	–
O[C@@H](c1cc(C(F)(F)F)nc2c(C(F)(F)F)cccc12)[C@H]1CCCCN1	inactive	–
CC(C)=CCCC(C)CCOC(=O)C(C)C (stereo not given)	inactive	–
